Compounds without any hit were thinned out: in the full panel of roughly 83,000, 20% have a hit.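 Interpretation: 100, growth as untreated; towards 0, rising growth inhibition; 0, no net growth; 0 to -100, cell death. Compounds scoring below 10 were considered active.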 Calls of active or inactive are those of the source.
Experiments:
Experiment in all cases: NCI-60 one-dose screen, 48 h (100 = growth as untreated, 0 = no growth, -100 = all killed)
Settings in all cases: 10 µM
[1] = test system: NCI-H23 lung
[2] = test system: NCI-H226 lung
[3] = test system: NCI-H322M lung
[4] = test system: HOP-62 NSCLC
[5] = test system: NCI-H460 lung
[6] = test system: HOP-92 NSCLC
[7] = test system: NCI-H522 lung
[8] = test system: A549/ATCC NSCLC
[9] = test system: 786-0 renal
[10] = test system: COLO 205 colon
[11] = test system: DU-145 prostate
[12] = test system: K-562 leukemia
[13] = test system: MALME-3M melanoma
[14] = test system: MDA-MB-231 breast
[15] = test system: SF-268 CNS
[16] = test system: SF-295 CNS
[17] = test system: SF-539 CNS
[18] = test system: UACC-257 melanoma
[19] = test system: M14 melanoma
[20] = test system: RXF 393 renal

Measured: growth

Cc1cc(=O)oc2cc(OCCCCOc3ccc(/C=C/C(=O)Nc4ccccc4[N+](=O)[O-])cc3)ccc12
inactive: [1] 98.8% | [2] 127% | [3] 99.6% | [4] 109% | [5] 119% | [6] 130% | [7] 105% | [8] 106% | [9] 111% | [10] 124% | [11] 102% | [12] 102% | [13] 101% | [14] 102% | [15] 120% | [16] 99.8% | [17] 98.8% | [18] 111% | [19] 112%

CCN1CCN(Cc2ccc(C(=O)Nc3cccc(-c4cn(-c5ccc6oc(=O)ccc6c5)nn4)c3)cc2C(F)(F)F)CC1
inactive: [10] 48.1%
active: [1] -100% | [2] -82.1% | [3] -100% | [4] -99.5% | [5] -100% | [6] -18% | [7] -100% | [8] -100% | [9] -100% | [11] -100% | [12] -61.7% | [13] -100% | [14] -100% | [15] -32.5% | [16] -100% | [17] -100% | [18] -49.9% | [19] -100%

CN1CCN(Cc2ccc(NC(=O)c3cncc(C#Cc4cnc5ccc(N[C@@H]6CCOC6)nn45)c3)cc2C(F)(F)F)CC1
active: [1] -81.3% | [2] -94.9% | [3] -99.2% | [4] -75.5% | [5] -30% | [6] -82% | [7] -71.6% | [8] -56% | [9] -77.4% | [10] -65.5% | [11] -100% | [12] -0.568% | [13] -99.1% | [14] -94.7% | [15] -80.7% | [16] -98.6% | [17] -100% | [18] -85.9% | [19] -83.3%

O=C(NO)c1ccc(Cn2ccc3c(Nc4ccccc4)ncnc32)cc1
inactive: [2] 32% | [3] 42.7% | [4] 14.4% | [5] 13.1% | [8] 25.3% | [9] 31% | [11] 20% | [12] 12.1% | [15] 30.8% | [18] 26.5% | [19] 10.5%
active: [1] -87.2% | [6] -16.3% | [7] -40.4% | [10] -84.9% | [13] -4.38% | [14] -30.6% | [16] -67.5% | [17] -80%

COc1ccc(C(=O)/C=C/c2ccc(Cl)c(C(F)(F)F)c2)cc1S(N)(=O)=O
active: [1] -86.5% | [2] -95.3% | [3] -100% | [4] -84% | [5] -79.2% | [6] -68.8% | [7] -83.2% | [8] -78.1% | [9] -85.6% | [10] -71.5% | [11] -20.9% | [12] 5.18% | [13] -97.9% | [14] -100% | [15] -40.5% | [16] -100% | [17] -100% | [18] -78.2% | [19] -87.5%

CN1C(=O)N(C)C2SC(N/N=C/c3ccccc3)=NC21 (centres undefined)
inactive: [1] 79.5% | [2] 98.1% | [3] 98.3% | [4] 76.9% | [5] 68.9% | [6] 111% | [7] 60.4% | [8] 72.4% | [9] 82.3% | [10] 92.5% | [11] 97.1% | [12] 19.2% | [13] 61.6% | [14] 56.5% | [15] 82.9% | [16] 66.6% | [17] 64.5% | [18] 90.5% | [19] 48.4%

CN1CCN(Cc2ccc(NC(=O)c3cncc(C#Cc4cnc5ccc(N[C@H]6CCOC6)nn45)c3)cc2C(F)(F)F)CC1
active: [1] -80.4% | [2] -89.1% | [3] -95.3% | [4] -80% | [5] -76.1% | [6] -79.4% | [7] -69.1% | [8] -59.9% | [9] -75.6% | [10] -79.6% | [11] -99.9% | [12] 0.651% | [13] -97.3% | [14] -92.4% | [15] -74.5% | [16] -98.4% | [17] -99.7% | [18] -84.1% | [19] -82%

CC(=O)Nc1ccc(-c2cn(-c3cccc(C(=O)Nc4ccc(Cl)c(C(F)(F)F)c4)c3)nn2)cn1
active: [1] -67.6% | [2] -72.8% | [3] -18.7% | [4] -60.2% | [5] -73.3% | [6] -30.8% | [7] -63.2% | [8] -43.4% | [9] -34.4% | [10] -40.9% | [11] 3.54% | [12] 4.92% | [13] -89.6% | [14] -87% | [15] 6.74% | [16] -64.2% | [17] -97.4% | [18] -21.8% | [19] -49.1%

O=C1Nc2ccc(Cl)cc2/C1=C/c1ccc(OCc2ccccn2)cc1
active: [2] 1.26%
inactive: [1] 62.2% | [3] 64.2% | [4] 45.6% | [5] 16% | [6] 72.1% | [7] 66% | [8] 64.4% | [9] 25.7% | [10] 89.1% | [11] 87.8% | [12] 51% | [13] 38.5% | [14] 21.7% | [15] 79.3% | [16] 84.5% | [17] 73.5% | [18] 118% | [19] 89.9%

CCCn1c(=O)c2[nH]c(-c3ccc(OCc4nc5ccccc5[nH]4)cc3)nc2n(CCC)c1=O
active: [2] -30.3% | [5] 6.69% | [6] -6.45% | [9] -48.5% | [13] -36.4% | [14] -42.6% | [17] -44.3%
inactive: [1] 32.5% | [3] 59.7% | [4] 22.2% | [7] 20.9% | [8] 38.6% | [10] 89.1% | [11] 54% | [12] 76% | [15] 38% | [16] 37.4% | [18] 82.3% | [19] 73.7%

CCOP(=O)(OCC)O[C@H]1CC[C@]2(C)[C@H]3CC[C@@H]4[C@@H]([C@](C)(O)CCC=C(C)C)CC[C@@]4(C)[C@]3(C)CC[C@H]2C1(C)C
inactive: [1] 15.4% | [2] 20.9% | [3] 74.1% | [4] 57.3% | [5] 11.2% | [8] 22.1% | [9] 23.3% | [11] 41.4% | [12] 13% | [13] 40.3% | [14] 13.9% | [15] 45.9% | [16] 32.1% | [17] 42.7% | [19] 29%
active: [6] 2.88% | [7] 1.32% | [10] -33% | [18] 9.27%

O=C(Nc1cccc([N+](=O)[O-])c1)Nc1cccc([N+](=O)[O-])c1
inactive: [1] 65.5% | [2] 74.4% | [3] 89.2% | [4] 92.7% | [5] 70.5% | [6] 80.4% | [7] 64.8% | [8] 82.2% | [9] 74% | [10] 121% | [11] 82% | [12] 57.6% | [13] 98.6% | [14] 87.5% | [15] 79.9% | [16] 76.3% | [17] 93% | [18] 93.2% | [19] 87.2%

CN1CCN(c2ccc(Nc3nc(NCCCNC(=O)c4ccc(F)cc4)c4sccc4n3)cc2)CC1
active: [9] -4.91% | [13] -72.3% | [17] -90% | [18] -26.7% | [19] -7%
inactive: [1] 74.8% | [2] 81.2% | [3] 79.9% | [4] 92.5% | [5] 62.5% | [6] 56.8% | [7] 87.5% | [8] 56.3% | [10] 90.3% | [11] 75.5% | [14] 58.1% | [20] 10.8% | [15] 74.6% | [16] 79.9%

S=c1nc(-c2ccccc2)cc(-c2cc3ccccc3nc2Cl)[nH]1
inactive: [1] 78.5% | [2] 76.8% | [3] 98.5% | [4] 72.7% | [5] 90.4% | [6] 75.9% | [7] 57.8% | [8] 86.1% | [9] 90.5% | [10] 96.3% | [11] 90.5% | [12] 14.2% | [13] 66.4% | [20] 91.2% | [15] 70.5% | [16] 55.8% | [17] 72.3% | [18] 81.6% | [19] 36.7%

O=C1Nc2ccc(Cl)cc2/C1=C/c1ccc(OCc2ccc(Br)cc2F)cc1
active: [1] 7.12% | [2] 6.85% | [4] 5.12% | [5] 7.07% | [9] 2.33% | [20] 1.46%
inactive: [3] 48.2% | [6] 10.9% | [7] 23.3% | [8] 34.1% | [10] 51.6% | [11] 41.1% | [12] 40.7% | [13] 19.2% | [15] 20.3% | [16] 22% | [17] 33.3% | [18] 65.2% | [19] 46.8%

Nc1nc(-c2ccccc2)cc(-c2cc3ccccc3nc2Cl)n1
inactive: [1] 89.3% | [2] 78.1% | [3] 96.7% | [4] 89.4% | [5] 81.5% | [6] 73.1% | [7] 89.4% | [8] 91% | [9] 89.7% | [10] 110% | [11] 81.5% | [12] 20% | [13] 88.4% | [20] 85.2% | [15] 88.3% | [16] 78.6% | [17] 78.5% | [18] 97.8% | [19] 84.2%
